The supplement of paper PMC8728848
Changes are numbered by the printed parent chain. This is one part of a sample in which the strongest signals are shown more often than they occur.

What was measured:
Test in all cases: glycan array binding signal (z-score within array); higher = stronger binding
Fuc(a1-2)Gal(b1-4)Glc6S = conditions: glycan notation: IUPAC condensed, linker removed
Summary of the method: (§1)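 Arrays were curated from the Consortium for Functional Glycomics database, 3228 in total, and kept only where the protein sequence was available. Binding is expressed as a within-array Z-score. This score was averaged across arrays of the same protein sequence at different concentrations or buffers and across linkers, and negative values can be read as non-binding.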

Fuc(a1-2)[Gal(a1-3)]Gal = conditions: glycan notation: IUPAC condensed, linker removed; mutation: R343I
Summary of the method: as §1

[1] = target: Fuc(a1-2)[Gal(a1-3)]Gal(b1-3)GlcNAc; conditions: glycan notation: IUPAC condensed, linker removed; mutation: R343I
Summary of the method: as §1

[2] = target: Fuc(a1-2)[GalNAc(a1-4)]Gal(b1-4)GlcNAc; conditions: glycan notation: IUPAC condensed, linker removed; mutation: R343I
Summary of the method: as §1

Fuc(a1-3)GlcNAc = conditions: glycan notation: IUPAC condensed, linker removed
Summary of the method: as §1

[3] = target: Fuc(a1-3)[Gal(b1-4)]GlcNAc(b1-2)Man(a1-3)[Fuc(a1-3)[Gal(b1-4)]GlcNAc(b1-2)Man(a1-6)]Man(b1-4)GlcNAc(b1-4)GlcNAc; conditions: glycan notation: IUPAC condensed, linker removed; mutation: R343I
Summary of the method: as §1

[4] = target: Fuc(a1-3)[Gal(b1-4)]GlcNAc(b1-2)Man(a1-6)[Gal(b1-4)GlcNAc(b1-2)Man(a1-3)]Man(b1-4)GlcNAc(b1-4)GlcNAc; conditions: glycan notation: IUPAC condensed, linker removed; mutation: R343I
Summary of the method: as §1

Gal(a1-2)Gal = conditions: glycan notation: IUPAC condensed, linker removed; mutation: R343I
Summary of the method: as §1

Gal(a1-3)GalNAc = conditions: glycan notation: IUPAC condensed, linker removed; mutation: R343I
Summary of the method: as §1

Gal(a1-4)GlcNAc = conditions: glycan notation: IUPAC condensed, linker removed; mutation: R343I
Summary of the method: as §1

[5] = target: Gal(b1-3)[GlcNAc(b1-6)]GalNAc; conditions: glycan notation: IUPAC condensed, linker removed; mutation: R343I
Summary of the method: as §1

[6] = target: Gal(b1-3)[Neu5Ac(b2-6)]GalNAc; conditions: glycan notation: IUPAC condensed, linker removed; mutation: R343I
Summary of the method: as §1

[7] = target: Gal(b1-4)GalNAc(a1-3)[Fuc(a1-2)]Gal(b1-4)GlcNAc; conditions: glycan notation: IUPAC condensed, linker removed; mutation: R343I
Summary of the method: as §1

[8] = target: Gal(b1-4)GlcNAc(b1-6)GalNAc; conditions: glycan notation: IUPAC condensed, linker removed
Summary of the method: as §1

[9] = target: GlcNAc(b1-2)Man(a1-3)[GlcNAc(b1-2)Man(a1-6)]Man(b1-4)GlcNAc(b1-4)GlcNAc; conditions: glycan notation: IUPAC condensed, linker removed
Summary of the method: as §1

GlcNAc(b1-3)Man = conditions: glycan notation: IUPAC condensed, linker removed; mutation: R343I
Summary of the method: as §1

[10] = target: GlcNAc(b1-4)[GlcNAc(b1-6)]GalNAc; conditions: glycan notation: IUPAC condensed, linker removed
Summary of the method: as §1

[11] = target: Man(a1-2)Man(a1-2)Man(a1-3)Man; conditions: glycan notation: IUPAC condensed, linker removed; mutation: R343I
Summary of the method: as §1

[12] = target: Man(a1-2)Man(a1-3)[Man(a1-2)Man(a1-6)]Man(a1-6)[Man(a1-2)Man(a1-2)Man(a1-3)]Man; conditions: glycan notation: IUPAC condensed, linker removed; mutation: R343I
Summary of the method: as §1

[13] = target: Man(a1-2)Man(a1-3)[Man(a1-6)]Man(a1-6)[Man(a1-2)Man(a1-3)]Man(b1-4)GlcNAc(b1-4)GlcNAc; conditions: glycan notation: IUPAC condensed, linker removed
Summary of the method: as §1

[14] = target: Man(a1-2)Man(a1-6)[Man(a1-3)]Man(a1-6)[Man(a1-2)Man(a1-2)Man(a1-3)]Man; conditions: glycan notation: IUPAC condensed, linker removed; mutation: R343I
Summary of the method: as §1

Man(a1-3)[Man(a1-6)]Man = conditions: glycan notation: IUPAC condensed, linker removed; mutation: R343I
Summary of the method: as §1

Man(a1-6)Man = conditions: glycan notation: IUPAC condensed, linker removed; mutation: R343I
Summary of the method: as §1

[15] = target: Neu5Ac(a2-3)Gal(b1-3)GlcNAc(b1-3)Gal(b1-3)GlcNAc; conditions: glycan notation: IUPAC condensed, linker removed; mutation: R343I
Summary of the method: as §1

[16] = target: Neu5Ac(a2-3)Gal(b1-3)GlcNAc6S; conditions: glycan notation: IUPAC condensed, linker removed; mutation: R343I
Summary of the method: as §1

[17] = target: Neu5Ac(a2-3)Gal(b1-4)GlcNAc(b1-3)Gal(b1-4)GlcNAc; conditions: glycan notation: IUPAC condensed, linker removed; mutation: R343I
Summary of the method: as §1

[18] = target: Neu5Ac(a2-3)Gal(b1-4)GlcNAc(b1-6)[Neu5Ac(a2-3)Gal(b1-3)]GalNAc; conditions: glycan notation: IUPAC condensed, linker removed; mutation: R343I
Summary of the method: as §1

Neu5Ac(a2-6)GalNAc = conditions: glycan notation: IUPAC condensed, linker removed; mutation: R343I
Summary of the method: as §1

[19] = target: Neu5Ac(a2-8)Neu5Ac(a2-3)Gal(b1-4)Glc; conditions: glycan notation: IUPAC condensed, linker removed
Summary of the method: as §1

[20] = target: Fuc(a1-2)Gal(b1-4)GlcNAc(b1-3)Gal(b1-4)GlcNAc; conditions: glycan notation: IUPAC condensed, linker removed; mutation: R343V
Summary of the method: as §1

[21] = target: Fuc(a1-2)Gal6S(b1-4)Glc6S; conditions: glycan notation: IUPAC condensed, linker removed; mutation: R343V
Summary of the method: as §1

[22] = target: Fuc(a1-2)[Gal(a1-3)]Gal(b1-4)GlcNAc; conditions: glycan notation: IUPAC condensed, linker removed; mutation: R343V
Summary of the method: as §1

[23] = target: Fuc(a1-2)[GalNAc(a1-3)]Gal(b1-3)GlcNAc; conditions: glycan notation: IUPAC condensed, linker removed; mutation: R343V
Summary of the method: as §1

Gal(b1-3)Gal(b1-4)GlcNAc = conditions: glycan notation: IUPAC condensed, linker removed; mutation: R343V
Summary of the method: as §1

[24] = target: Gal(b1-3)GalNAc(b1-4)Gal(b1-4)Glc; conditions: glycan notation: IUPAC condensed, linker removed; mutation: R343V
Summary of the method: as §1

[25] = target: Gal(b1-3)[Fuc(a1-4)]GlcNAc(b1-3)Gal(b1-4)[Fuc(a1-3)]GlcNAc; conditions: glycan notation: IUPAC condensed, linker removed; mutation: R343V
Summary of the method: as §1

[26] = target: Gal(b1-3)[Neu5Ac(a2-6)]GlcNAc(b1-6)Gal(b1-4)Glc; conditions: glycan notation: IUPAC condensed, linker removed; mutation: R343V
Summary of the method: as §1

Gal3S(b1-4)Glc6S = conditions: glycan notation: IUPAC condensed, linker removed; mutation: R343V
Summary of the method: as §1

Gal3S6S(b1-4)GlcNAc6S = conditions: glycan notation: IUPAC condensed, linker removed; mutation: R343V
Summary of the method: as §1

GlcA(b1-6)Gal = conditions: glycan notation: IUPAC condensed, linker removed; mutation: R343V
Summary of the method: as §1

[27] = target: GlcNAc(b1-3)Gal(b1-3)GalNAc; conditions: glycan notation: IUPAC condensed, linker removed; mutation: R343V
Summary of the method: as §1

[28] = target: GlcNAc(b1-3)[GlcNAc(b1-4)][GlcNAc(b1-6)]GlcNAc; conditions: glycan notation: IUPAC condensed, linker removed; mutation: R343V
Summary of the method: as §1

[29] = target: GlcNAc(b1-4)Gal(b1-4)GlcNAc; conditions: glycan notation: IUPAC condensed, linker removed; mutation: R343V
Summary of the method: as §1

Kdn(a2-3)Gal(b1-3)GlcNAc = conditions: glycan notation: IUPAC condensed, linker removed; mutation: R343V
Summary of the method: as §1

[30] = target: Man(a1-3)[Man(a1-6)]Man(a1-6)[Man(a1-2)Man(a1-3)]Man(b1-4)GlcNAc(b1-4)GlcNAc; conditions: glycan notation: IUPAC condensed, linker removed; mutation: R343V
Summary of the method: as §1

[31] = target: Man(a1-3)[Man(a1-6)]Man(a1-6)[Man(a1-3)]Man(b1-4)GlcNAc(b1-4)GlcNAc; conditions: glycan notation: IUPAC condensed, linker removed; mutation: R343V
Summary of the method: as §1

[32] = target: Neu5Ac(a2-3)Gal(b1-4)GlcNAc(b1-3)Gal(b1-3)GlcNAc; conditions: glycan notation: IUPAC condensed, linker removed; mutation: R343V
Summary of the method: as §1

[33] = target: Neu5Ac(a2-6)Gal(b1-4)GlcNAc6S; conditions: glycan notation: IUPAC condensed, linker removed; mutation: R343V
Summary of the method: as §1

[34] = target: Neu5Ac(a2-8)Neu5Ac(a2-8)Neu5Ac(a2-3)Gal(b1-4)Glc; conditions: glycan notation: IUPAC condensed, linker removed; mutation: R343V
Summary of the method: as §1

B1: Surfactant Protein D (Human); Neck + Carbohydrate Recognition Domain (NCRD) (Homo sapiens) (protein)
chain: MLLFLLSALVLLTQPLGYLEAEMKTYSHRTMPSACTLVMCSSVESGLPGRDRDGREGPRGEKGDPGLPGAAGQAGMPGQAGPVGPKGDNGSVGEPGPKGDTGPSGPPGPPGVPGPAGREGALGKQGNIGPQGKPGPKGEAGPKGEVGAPGMQGSAGARGLAGPKGERGVPGERGVPGNTGAAGSAGAMGPQGSPGARGPPGLKGDKGIPGDKGAKGESGLPDVASLRQQVEALQGQVQHLQAAFSQYKKVELFPNGQSVGEKIFKTAQFVKPFTEAQLLCTQAGGQLASPRSAAENAALQQLVVAKNEAAFLSMTDSKTEGKFTYPTGESLVYSNWAPGEPNDDGGSEDCVEIFTNGKWNDIACGEKRLVVCEF
glycan array binding signal (z-score) (Fuc(a1-2)Gal(b1-4)Glc6S; mutation: R343I): -0.274
glycan array binding signal (z-score) (Fuc(a1-2)[Gal(a1-3)]Gal): -0.265
glycan array binding signal (z-score) [1]: -0.272
glycan array binding signal (z-score) [2]: -0.266
glycan array binding signal (z-score) (Fuc(a1-3)GlcNAc; mutation: R343I): 5.51
glycan array binding signal (z-score) [3]: -0.264
glycan array binding signal (z-score) [4]: -0.272
glycan array binding signal (z-score) (Gal(a1-2)Gal): -0.275
glycan array binding signal (z-score) (Gal(a1-3)GalNAc): -0.268
glycan array binding signal (z-score) (Gal(a1-4)GlcNAc): -0.27
glycan array binding signal (z-score) [5]: -0.274
glycan array binding signal (z-score) [6]: -0.276
glycan array binding signal (z-score) [7]: -0.263
glycan array binding signal (z-score) ([8]; mutation: R343I): -0.275
glycan array binding signal (z-score) ([9]; mutation: R343I): 5.45
glycan array binding signal (z-score) (GlcNAc(b1-3)Man): -0.076
glycan array binding signal (z-score) ([10]; mutation: R343I): -0.05
glycan array binding signal (z-score) [11]: 4.64
glycan array binding signal (z-score) [12]: 4.37
glycan array binding signal (z-score) ([13]; mutation: R343I): 4.08
glycan array binding signal (z-score) [14]: 4.33
glycan array binding signal (z-score) (Man(a1-3)[Man(a1-6)]Man): 0.263
glycan array binding signal (z-score) (Man(a1-6)Man): -0.261
glycan array binding signal (z-score) [15]: -0.268
glycan array binding signal (z-score) [16]: -0.275
glycan array binding signal (z-score) [17]: -0.278
glycan array binding signal (z-score) [18]: -0.275
glycan array binding signal (z-score) (Neu5Ac(a2-6)GalNAc): -0.269
glycan array binding signal (z-score) ([19]; mutation: R343I): -0.267

B2: Surfactant Protein D (Human); Neck + Carbohydrate Recognition Domain (NCRD) (Homo sapiens) (protein)
chain: B1 chain with I362V
glycan array binding signal (z-score) (Fuc(a1-2)Gal(b1-4)Glc6S; mutation: R343V): -0.514
glycan array binding signal (z-score) [20]: 1.5
glycan array binding signal (z-score) [21]: -0.304
glycan array binding signal (z-score) [22]: -0.508
glycan array binding signal (z-score) [23]: -0.559
glycan array binding signal (z-score) (Fuc(a1-3)GlcNAc; mutation: R343V): 3.11
glycan array binding signal (z-score) (Gal(b1-3)Gal(b1-4)GlcNAc): -0.562
glycan array binding signal (z-score) [24]: -0.463
glycan array binding signal (z-score) [25]: 2.11
glycan array binding signal (z-score) [26]: -0.498
glycan array binding signal (z-score) ([8]; mutation: R343V): -0.546
glycan array binding signal (z-score) (Gal3S(b1-4)Glc6S): -0.317
glycan array binding signal (z-score) (Gal3S6S(b1-4)GlcNAc6S): -0.189
glycan array binding signal (z-score) (GlcA(b1-6)Gal): -0.463
glycan array binding signal (z-score) ([9]; mutation: R343V): 3.08
glycan array binding signal (z-score) [27]: 1.72
glycan array binding signal (z-score) [28]: 3.11
glycan array binding signal (z-score) [29]: 3.13
glycan array binding signal (z-score) ([10]; mutation: R343V): 2.16
glycan array binding signal (z-score) (Kdn(a2-3)Gal(b1-3)GlcNAc): -0.504
glycan array binding signal (z-score) ([13]; mutation: R343V): 2.61
glycan array binding signal (z-score) [30]: 3.01
glycan array binding signal (z-score) [31]: 3.27
glycan array binding signal (z-score) [32]: -0.489
glycan array binding signal (z-score) [33]: -0.319
glycan array binding signal (z-score) ([19]; mutation: R343V): -0.47
glycan array binding signal (z-score) [34]: -0.49
